Bioassay records: PubChem, National Center for Advancing Translational Sciences (NCATS)
Abeta rescue – qHTS for compounds that reverse cellular toxicity of Amyloid beta (A-beta) peptide in yeast: Primary Screen; AID 1347071, 2019; 410,000 compounds, 0.063% hits; yeast expressing A-beta42, growth rescue, OD600, 48 h; response scale: 0% DMSO, 100% iron-clioquinol control; Potency, µM (doses to about 46.1 µM), actives largely listed as activators; further: nearly all actives have a fitted effect of over 55% in size
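Yeast A-beta toxicity model in growth medium with pinned compounds, 48 h at 30 C; growth read as absorbance at 600 nm. Normalized to FeCl3/clioquinol equimolar mix (positive) and DMSO (negative).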
TDP-43 yeast inh – qHTS of TDP-43 Inhibitors; TDP-43 expressing yeast growth rescue, BacTiter-Glo, 24 h; Potency, µM (doses to about 46.1 µM), actives largely listed as activators; 410,000 compounds, 1.8% hits; further: nearly all actives have a fitted effect of over 50% in size
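Readout is BacTiter-Glo luminescence of cell growth, so inhibitors register as activators. TDP-43-expressing yeast at OD600=0.02 in galactose medium, after raffinose pregrowth to mid-log, were incubated with compound for 24 hr at 30 deg C.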
FUS suppressor – qHTS for Suppressors of FUS Proteinopathy: Primary screen using FUS-linked yeast assay; 390,000 compounds, 0.24% hits; Potency, µM (doses to about 76.6 µM), usual class: activators; AID 1347120, 2019; S. cerevisiae FUS-expressing, growth rescue, OD600, 24 h; further: nearly all actives have a fitted effect of over 55% in size
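Yeast expressing FUS under galactose induction, OD 0.005 in 2% galactose medium; compounds in a dilution series, 24 h at 30C. Growth rescue by absorbance at 600 nm; CP55940 positive control, DMSO negative.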
aSyn rescue – qHTS of alpha-syn Inhibitors; Yeast expressing alpha-synuclein, growth rescue, BacTiter-Glo, 24 h; Potency, µM (titrated, usually from 46.1 µM), most hits filed as activators; 370,000 compounds, 0.14% hits; further: nearly all actives have a fitted effect of over 65% in size
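Readout is rescue of growth in alpha-synuclein-expressing yeast, so inhibitors of toxicity appear as activators. Growth after 24 hr at 30 deg C in galactose medium is quantified by luminescence.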
Of the large screens only hits and unclear results are named; the others gave an inactive call. Compounds with a hit are over-represented: about 2.1% of the library has one in this group of screens. The call rests on the fitted dose curve; in most records, active means well fitted curve in the direction sought with a large enough effect; inconclusive means small, poorly fitted or top-dose-only effect, or another doubt; inactive means no such curve, though single readings can be large; an effect the other way counts as inactive or inconclusive.

COC(=O)C1=NN(C(=O)c2cccc(Br)c2)C(O)(c2ccc(Cl)cc2)C1 (stereo unspecified)	TDP-43 yeast inh inconclusive, aSyn rescue 18µM
Nc1nnc(-c2ccc(Cl)cc2Cl)s1	TDP-43 yeast inh 11µM
CCCCc1ccc(CC(=O)NO)cc1	aSyn rescue 16µM (no result: Abeta rescue, TDP-43 yeast inh, FUS suppressor)
NC(=S)N/N=C/c1cccc(Br)c1	TDP-43 yeast inh 20µM
CC1CN(C(=O)c2ccc(Oc3ccccc3)cc2)CC(C)O1 (stereo unspecified)	none (no result: TDP-43 yeast inh)
O=c1c2cn[nH]c2nc(SCc2cccc(Br)c2)n1-c1ccc(Cl)cc1	FUS suppressor 35.5µM (no result: aSyn rescue)
O=S(=O)(c1ccc(Cl)cc1)N1CCCC1c1nc(-c2ccc(Cl)cc2)no1 (stereo unspecified)	none
N/C(Cc1ccc(Cl)cc1)=N\OC(=O)c1ccc2ccccc2c1	TDP-43 yeast inh 6.31µM
Cc1cnc(C(=O)Nc2cccc3ncccc23)cn1	none
Cc1ccc(C(=O)OCC(=O)Nc2ccccc2Sc2ccccc2)cc1C	none
COC(=O)c1ccc(NS(=O)(=O)c2ccc(SC)cc2)cc1	none
Cc1ccc(C2C=C(c3ccc4c(c3)OCO4)Nc3ncnn32)cc1 (stereo unspecified)	TDP-43 yeast inh 13µM
CCOC(=O)[C@@H]1[C@H]2COc3ccc(Br)cc3[C@@H]2N2C(=O)N(c3ccc(C)cc3)C(=O)[C@]12C	FUS suppressor inconclusive
O=C(CSc1nc2ccc(Cl)cc2o1)NCc1ccc2c(c1)OCO2	TDP-43 yeast inh inconclusive
Cc1ccc(-c2c(C(=O)NCCc3ccc(Cl)cc3)oc(=O)c3ccccc23)cc1	FUS suppressor 16µM (no result: aSyn rescue)
O=C(N/N=C/c1sc(N2CCOCC2)nc1-c1ccccc1)c1ccccc1O	TDP-43 yeast inh 14µM
O=C(Nc1ccc(F)cc1F)C1CCCN(c2ncnc3c2nc2n3CCCCC2)C1 (stereo unspecified)	TDP-43 yeast inh inconclusive
CCc1sc(C(=O)Nc2nc(-c3ccccn3)cs2)cc1C	TDP-43 yeast inh inconclusive, FUS suppressor inconclusive, aSyn rescue 4.5µM
COc1ccc(C(C#N)=Cc2cccc(OC)c2OC)cc1	TDP-43 yeast inh 18µM
Cn1c(=O)c(-c2ccccc2)c(O)c2ccccc21	TDP-43 yeast inh 20µM
CCOc1ccc(C2=NNC(c3cccs3)=Nc3ccc(OC)cc32)cc1	FUS suppressor 18µM
COc1cccc(C(O)c2nc(-c3ccccc3)cs2)c1 (stereo unspecified)	TDP-43 yeast inh 15.8µM
CC1CCN(C(=O)c2ccc(CS(=O)(=O)Cc3ccccc3)cc2)CC1	none (no result: FUS suppressor)
O=C(CNC(=O)c1cccc(F)c1)OCCOc1cccc(Cl)c1	TDP-43 yeast inh 13µM
COc1ccc(-n2c(SCC(=O)O)nc3sc4c(c3c2=O)CCC4)cc1	none
C#CCNC(=O)C1=C[C@@H](c2cn(C(C)=O)c3ccccc23)C[C@@H](OCc2ccc(CO)cc2)O1	FUS suppressor inconclusive
COc1ccc(NC(=O)CSCc2cnn(-c3ccccc3)c2-n2cccc2)cc1	TDP-43 yeast inh 15.8µM, FUS suppressor inconclusive (no result: aSyn rescue)
CCC1CCc2sc(C(=O)O)cc2C1 (stereo unspecified)	TDP-43 yeast inh 14.1µM
CC(C)Oc1ccc(C(=O)O)cc1	TDP-43 yeast inh 12.6µM
COc1cc(C)ccc1Oc1ncnc(N)c1[N+](=O)[O-]	none
NC(=O)C1CCN(c2nc(-c3ccc4ccccc4c3)cs2)CC1	none (no result: TDP-43 yeast inh, aSyn rescue)
COc1ccc(C(=O)NCc2nnc(SCC(=O)Nc3ccccc3F)o2)cc1	none
COc1ccc(-c2cc(C(=O)N3CCN(c4ncccn4)CC3)c3ccccc3n2)cc1	TDP-43 yeast inh 13µM
Cc1ccc(S(=O)(=O)NCCNc2ccc([N+](=O)[O-])cc2C(F)(F)F)cc1	TDP-43 yeast inh 22.4µM, aSyn rescue inconclusive
Nc1ccc(S(=O)(=O)c2ccccc2)nc1	none
O=C1CN(C(=O)COC(=O)CNC(=O)c2ccc(Br)o2)c2ccccc2N1	none
COc1cc(/C=C/c2nc3ccccc3c(=O)[nH]2)cc(OC)c1OC	Abeta rescue inconclusive
COc1cccc(NC(=O)COc2cc(O)c3c(c2)OC(C)(C)CC3=O)c1	TDP-43 yeast inh 17.8µM
CCN(C(=O)/C=C/c1ccc(OC)cc1)C1CCS(=O)(=O)C1 (stereo unspecified)	none
CN1C(=O)c2ccccc2N(C)C1c1ccccc1Cl (stereo unspecified)	TDP-43 yeast inh 16µM
O=C(COC(=O)CNC(=O)c1ccccc1Cl)NC1CCCC1	none
CCCNC(=O)c1noc2c1CCc1cc(OC)ccc1-2	TDP-43 yeast inh 12.6µM
N#Cc1cccnc1N1CCN(C(=O)c2ccc3c(c2)S(=O)(=O)c2ccccc2C3=O)CC1	none
O=C1C2C3C=CC(C3)C2C(=O)N1CNc1ccccc1 (stereo unspecified)	TDP-43 yeast inh inconclusive (no result: FUS suppressor)
CC(C)(C)C1CCc2nc(NC(=O)COc3ccc(F)cc3)sc2C1 (stereo unspecified)	none (no result: aSyn rescue)
O=C(C1CCN(S(=O)(=O)c2ccc3ccccc3c2)CC1)N1CCN(c2ncccn2)CC1	TDP-43 yeast inh 20µM
c1coc(-c2nnc3n2N=C(c2ccc4ccccc4c2)CS3)c1	none (no result: Abeta rescue, TDP-43 yeast inh, aSyn rescue)
Cc1cccc(NC(=O)Cn2cnc3ccc(S(=O)(=O)N4CCC(C)CC4)cc3c2=O)n1	FUS suppressor 35.5µM
COC(=O)C1=C(C)Nc2c(c(=O)n(C)c(=O)n2C)C1c1cccnc1 (stereo unspecified)	none
Nc1nc(SCC(=O)N2N=C3/C(=C/c4ccco4)CCCC3C2c2ccco2)n[nH]1 (stereo unspecified)	none
Nc1ccc2c(c1)C(=NO)c1cc([N+](=O)[O-])ccc1-2	TDP-43 yeast inh 11µM, aSyn rescue 6.3µM (no result: FUS suppressor)
O=C(CSc1cnc2ccccc2n1)c1ccc(F)cc1	TDP-43 yeast inh 17.8µM
Cc1nc(NC(=O)C(C)(C)C)sc1-c1nc(N)sc1-n1cc(-c2ccccc2)nn1	none
CC(C)(C)CC(C)(C)NC(=O)c1ccc2snnc2c1	none
Cc1ccc(COC[C@H](CC(C)C)N2CCN(C(=O)c3cccc(C(F)(F)F)c3)CCC2=O)cc1	TDP-43 yeast inh 16µM, FUS suppressor 4.5µM
COc1ccc(-n2c3c(c(=O)[nH]c2=O)C(NS(=O)(=O)c2ccc(Cl)cc2)(C(F)(F)F)C(=O)N3)cc1 (stereo unspecified)	none
CC(=O)c1cccc(NC(=O)c2cnn(-c3ccccc3)c2C)c1	Abeta rescue inconclusive, TDP-43 yeast inh 14µM
COc1ccc(Oc2ncnc3sccc23)cc1	TDP-43 yeast inh inconclusive
CCOc1ccc(-n2c(SCC(=O)c3ccc4ccccc4c3)nnc2-c2ccco2)cc1	none (no result: Abeta rescue, TDP-43 yeast inh, aSyn rescue)
Cc1nn2c3ccccc3nc2c2ccccc12	TDP-43 yeast inh 40µM
